# Results from the supplement of paper PMC8728848.
# The full list was thinned out, with the strongest signals kept by preference.
# B1: MAL-II (Maackia amurensis), P93248 (protein)
# chain: ATSNSKPTQVLLATFLTFFFLLLNNVNSSDELSFTINNFVPNEADLLFQGEASVSSTGVLQLTRVENGQPQQYSVGRALYAAPVRIWDNTTGSVASFSTSFTFVVKAPNPTITSDGLAFFLAPPDSQIPSGRVSKYLGLFNNSNSDSSNQIVAVEFDTYFGHSYDPWDPNYRHIGIDVNGIESIKTVQWDWINGGVAFATITYLAPNKTLIASLVYPSNQTSFIVAASVDLKEILPEWVRVGFSAATGYPTQVETHDVLSWSFTSTLEANSDAATENNVHIARYTA
# Experiments:
# Experiment in all cases: glycan array binding signal (z-score within array); higher = stronger binding
# Settings in all cases: glycan notation: IUPAC condensed, linker removed
# [1] = target: Fuc(a1-2)Gal(b1-3)GalNAc(a1-3)[Fuc(a1-2)]Gal(b1-4)GlcNAc
# Method in brief: (§1)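 Glycan array data were curated from 3228 arrays in the Consortium for Functional Glycomics database and kept only where the protein sequence was available. Glycan names were converted to IUPAC-condensed notation, and columns mapping to the same glycan were averaged. The binding signal is a within-array Z-score, averaged across arrays of the same protein sequence at different concentrations or buffers and across linkers. Negative Z-scores can be read as non-binding.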
# [2] = target: Fuc(a1-2)[Gal(a1-3)]Gal(b1-3)GlcNAc(b1-2)Man(a1-3)[Fuc(a1-2)[Gal(a1-3)]Gal(b1-3)GlcNAc(b1-2)Man(a1-6)]Man(b1-4)GlcNAc(b1-4)[Fuc(a1-6)]GlcNAc
# Method in brief: as §1
# [3] = target: Fuc(a1-2)[Gal(a1-3)]Gal(b1-3)GlcNAc(b1-3)GalNAc
# Method in brief: as §1
# [4] = target: Fuc(a1-2)[Gal(a1-4)]Gal(b1-4)GlcNAc
# Method in brief: as §1
# [5] = target: Fuc(a1-2)[GalNAc(a1-3)]Gal(b1-3)GlcNAc(b1-6)GalNAc
# Method in brief: as §1
# [6] = target: Fuc(a1-2)[GalNAc(a1-3)]Gal(b1-4)GlcNAc(b1-3)Gal(b1-4)GlcNAc
# Method in brief: as §1
# [7] = target: Fuc(a1-3)[Gal3S(b1-4)]GlcNAc
# Method in brief: as §1
# [8] = target: Gal(a1-3)Fuc(a1-2)Gal(b1-4)GlcNAc(b1-3)[Gal(a1-3)Fuc(a1-2)Gal(b1-4)GlcNAc(b1-6)]GalNAc
# Method in brief: as §1
# [9] = target: Gal(a1-3)Gal(b1-4)GlcNAc(b1-2)Man
# Method in brief: as §1
# [10] = target: Gal(a1-3)Gal(b1-4)GlcNAc(b1-2)Man(a1-3)[Gal(a1-3)Gal(b1-4)GlcNAc(b1-2)Man(a1-6)]Man(b1-4)GlcNAc(b1-4)GlcNAc
# Method in brief: as §1
# [11] = target: Gal(a1-3)[Gal(a1-4)]Gal(b1-4)GlcNAc
# Method in brief: as §1
# Gal(a1-4)Gal(b1-4)Glc = target: Gal(a1-4)Gal(b1-4)Glc
# Method in brief: as §1
# Gal(a1-4)Gal(b1-4)GlcNAc = target: Gal(a1-4)Gal(b1-4)GlcNAc
# Method in brief: as §1
# [12] = target: Gal(b1-3)GlcNAc(b1-3)Gal(b1-3)GlcNAc
# Method in brief: as §1
# [13] = target: Gal(b1-3)GlcNAc(b1-3)Gal(b1-4)GlcNAc(b1-3)Gal(b1-4)GlcNAc(b1-2)[Gal(b1-3)GlcNAc(b1-3)Gal(b1-4)GlcNAc(b1-3)Gal(b1-4)GlcNAc(b1-6)]Man(a1-6)[Gal(b1-3)GlcNAc(b1-3)Gal(b1-4)GlcNAc(b1-3)Gal(b1-4)GlcNAc(b1-2)Man(a1-3)]Man(b1-4)GlcNAc(b1-4)[Fuc(a1-6)]GlcNAc
# Method in brief: as §1
# [14] = target: Gal(b1-4)GalNAc(b1-3)[Fuc(a1-2)]Gal(b1-4)GlcNAc
# Method in brief: as §1
# [15] = target: Gal(b1-4)GlcNAc(b1-2)Man(a1-3)[GlcNAc(b1-4)][Gal(b1-4)GlcNAc(b1-2)Man(a1-6)]Man(b1-4)GlcNAc(b1-4)GlcNAc
# Method in brief: as §1
# [16] = target: Gal(b1-4)GlcNAc(b1-2)[Gal(b1-4)GlcNAc(b1-4)]Man(a1-3)[Gal(b1-4)GlcNAc(b1-2)[Gal(b1-4)GlcNAc(b1-6)]Man(a1-6)]Man(b1-4)GlcNAc(b1-4)GlcNAc
# Method in brief: as §1
# [17] = target: Gal(b1-4)GlcNAc(b1-3)Gal(b1-4)GlcNAc(b1-3)Gal(b1-4)GlcNAc(b1-2)Man(a1-3)[Gal(b1-4)GlcNAc(b1-3)Gal(b1-4)GlcNAc(b1-3)Gal(b1-4)GlcNAc(b1-2)Man(a1-6)]Man(b1-4)GlcNAc(b1-4)GlcNAc
# Method in brief: as §1
# [18] = target: Gal(b1-4)GlcNAc(b1-6)Gal(b1-4)GlcNAc
# Method in brief: as §1
# Gal3S(b1-3)GalNAc = target: Gal3S(b1-3)GalNAc
# Method in brief: as §1
# Gal3S(b1-3)GlcNAc = target: Gal3S(b1-3)GlcNAc
# Method in brief: as §1
# Gal3S(b1-4)Glc = target: Gal3S(b1-4)Glc
# Method in brief: as §1
# Gal3S(b1-4)Glc6S = target: Gal3S(b1-4)Glc6S
# Method in brief: as §1
# Gal3S(b1-4)GlcNAc6S = target: Gal3S(b1-4)GlcNAc6S
# Method in brief: as §1
# [19] = target: Gal3S(b1-4)[Fuc(a1-3)]GlcNAc6S
# Method in brief: as §1
# Gal3S4S(b1-4)GlcNAc = target: Gal3S4S(b1-4)GlcNAc
# Method in brief: as §1
# Gal3S6S(b1-4)GlcNAc = target: Gal3S6S(b1-4)GlcNAc
# Method in brief: as §1
# Gal4S6S(b1-4)GlcNAc = target: Gal4S6S(b1-4)GlcNAc
# Method in brief: as §1
# GalNAc(b1-4)GlcNAc6S = target: GalNAc(b1-4)GlcNAc6S
# Method in brief: as §1
# [20] = target: GlcNAc(b1-2)Man(a1-3)[GlcNAc(b1-4)][GlcNAc(b1-2)Man(a1-6)]Man(b1-4)GlcNAc(b1-4)[Fuc(a1-6)]GlcNAc
# Method in brief: as §1
# [21] = target: GlcNAc(b1-3)Gal(b1-4)GlcNAc(b1-3)GalNAc
# Method in brief: as §1
# Kdn(a2-3)Gal(b1-3)GalNAc = target: Kdn(a2-3)Gal(b1-3)GalNAc
# Method in brief: as §1
# [22] = target: Man(a1-3)[Man(a1-6)]Man(a1-6)[Man(a1-3)]Man(b1-4)GlcNAc(b1-4)GlcNAc
# Method in brief: as §1
# [23] = target: Man(a1-3)[Man(a1-6)]Man(b1-4)GlcNAc(b1-4)[Fuc(a1-6)]GlcNAc
# Method in brief: as §1
# [24] = target: Neu5Ac(a2-3)Gal(b1-3)GalNAc
# Method in brief: as §1
# [25] = target: Neu5Ac(a2-3)Gal(b1-3)GalNAc6S
# Method in brief: as §1
# [26] = target: Neu5Ac(a2-3)Gal(b1-3)GlcNAc6S
# Method in brief: as §1
# [27] = target: Neu5Ac(a2-3)Gal(b1-3)[GlcNAc(b1-6)]GalNAc
# Method in brief: as §1
# [28] = target: Neu5Ac(a2-3)Gal(b1-3)[Neu5Ac(a2-6)]GalNAc
# Method in brief: as §1
# [29] = target: Neu5Ac(a2-3)Gal(b1-4)GlcNAc(b1-2)[Neu5Ac(a2-3)Gal(b1-4)GlcNAc(b1-4)]Man(a1-3)[GlcNAc(b1-4)][Neu5Ac(a2-3)Gal(b1-4)GlcNAc(b1-4)Man(a1-6)]Man(b1-4)GlcNAc(b1-4)GlcNAc
# Method in brief: as §1
# [30] = target: Neu5Ac(a2-3)Gal(b1-4)GlcNAc(b1-3)Gal
# Method in brief: as §1
# [31] = target: Neu5Ac(a2-3)Gal(b1-4)GlcNAc(b1-6)[Neu5Ac(a2-3)Gal(b1-3)]GalNAc
# Method in brief: as §1
# [32] = target: Neu5Ac(a2-3)Gal(b1-4)GlcNAc6S
# Method in brief: as §1
# [33] = target: Neu5Ac(a2-3)Gal(b1-4)[Fuc(a1-3)]GlcNAc(b1-6)[Neu5Ac(a2-3)Gal(b1-3)]GalNAc
# Method in brief: as §1
# [34] = target: Neu5Ac(a2-3)Gal6S(b1-4)[Fuc(a1-3)]GlcNAc
# Method in brief: as §1
# [35] = target: Neu5Ac(a2-3)[GalNAc(b1-4)]Gal(b1-4)GlcNAc
# Method in brief: as §1
# Neu5Ac(a2-6)Gal = target: Neu5Ac(a2-6)Gal
# Method in brief: as §1
# [36] = target: Neu5Ac(a2-6)Gal(b1-3)GlcNAc(b1-3)[Gal(b1-4)GlcNAc(b1-6)]Gal(b1-4)Glc
# Method in brief: as §1
# Neu5Ac(a2-6)Gal(b1-4)Glc = target: Neu5Ac(a2-6)Gal(b1-4)Glc
# Method in brief: as §1
# [37] = target: Neu5Ac(a2-6)Gal(b1-4)GlcNAc(b1-2)Man(a1-3)[Neu5Ac(a2-6)Gal(b1-4)GlcNAc(b1-2)Man(a1-6)]Man(b1-4)GlcNAc(b1-4)[Fuc(a1-6)]GlcNAc
# Method in brief: as §1
# [38] = target: Neu5Ac(a2-6)Gal(b1-4)GlcNAc(b1-3)Gal(b1-3)GlcNAc
# Method in brief: as §1
# [39] = target: Neu5Ac(a2-8)Neu5Ac(a2-3)Gal(b1-4)GlcNAc
# Method in brief: as §1
binder,measurement,setting,value
B1,glycan array binding signal (z-score),[1],-0.182
same,glycan array binding signal (z-score),[2],0.051
same,glycan array binding signal (z-score),[3],-0.241
same,glycan array binding signal (z-score),[4],-0.171
same,glycan array binding signal (z-score),[5],-0.266
same,glycan array binding signal (z-score),[6],-0.177
same,glycan array binding signal (z-score),[7],-0.195
same,glycan array binding signal (z-score),[8],-0.261
same,glycan array binding signal (z-score),[9],-0.188
same,glycan array binding signal (z-score),[10],0.244
same,glycan array binding signal (z-score),[11],-0.252
same,glycan array binding signal (z-score),Gal(a1-4)Gal(b1-4)Glc,-0.133
same,glycan array binding signal (z-score),Gal(a1-4)Gal(b1-4)GlcNAc,-0.185
same,glycan array binding signal (z-score),[12],-0.172
same,glycan array binding signal (z-score),[13],0.068
same,glycan array binding signal (z-score),[14],-0.263
same,glycan array binding signal (z-score),[15],-0.267
same,glycan array binding signal (z-score),[16],-0.229
same,glycan array binding signal (z-score),[17],0.674
same,glycan array binding signal (z-score),[18],-0.23
same,glycan array binding signal (z-score),Gal3S(b1-3)GalNAc,8.15
same,glycan array binding signal (z-score),Gal3S(b1-3)GlcNAc,2.09
same,glycan array binding signal (z-score),Gal3S(b1-4)Glc,1.81
same,glycan array binding signal (z-score),Gal3S(b1-4)Glc6S,3.27
same,glycan array binding signal (z-score),Gal3S(b1-4)GlcNAc6S,6.03
same,glycan array binding signal (z-score),[19],2.12
same,glycan array binding signal (z-score),Gal3S4S(b1-4)GlcNAc,-0.162
same,glycan array binding signal (z-score),Gal3S6S(b1-4)GlcNAc,-0.222
same,glycan array binding signal (z-score),Gal4S6S(b1-4)GlcNAc,-0.156
same,glycan array binding signal (z-score),GalNAc(b1-4)GlcNAc6S,-0.292
same,glycan array binding signal (z-score),[20],-0.148
same,glycan array binding signal (z-score),[21],-0.159
same,glycan array binding signal (z-score),Kdn(a2-3)Gal(b1-3)GalNAc,3.27
same,glycan array binding signal (z-score),[22],-0.107
same,glycan array binding signal (z-score),[23],-0.337
same,glycan array binding signal (z-score),[24],3.54
same,glycan array binding signal (z-score),[25],5.77
same,glycan array binding signal (z-score),[26],-0.11
same,glycan array binding signal (z-score),[27],3.23
same,glycan array binding signal (z-score),[28],7.48
same,glycan array binding signal (z-score),[29],-0.282
same,glycan array binding signal (z-score),[30],-0.196
same,glycan array binding signal (z-score),[31],3.13
same,glycan array binding signal (z-score),[32],-0.215
same,glycan array binding signal (z-score),[33],0.889
same,glycan array binding signal (z-score),[34],-0.22
same,glycan array binding signal (z-score),[35],-0.213
same,glycan array binding signal (z-score),Neu5Ac(a2-6)Gal,-0.234
same,glycan array binding signal (z-score),[36],-0.18
same,glycan array binding signal (z-score),Neu5Ac(a2-6)Gal(b1-4)Glc,-0.184
same,glycan array binding signal (z-score),[37],-0.089
same,glycan array binding signal (z-score),[38],-0.178
same,glycan array binding signal (z-score),[39],-0.255
